Bioassay records from PubChem.
BAP1 inh = human BAP1 deubiquitinase inhibition | Q92560 | recombinant BAP1, Ub-AMC hydrolysis fluorescence kinetic; hits give low values | calls only at 20 µM | 72,000 compounds, 0.48% hits | AID 436;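 active = activity remaining at or below 50% of control, provided the compound also passes the data quality filters; inactive = the rest, including low values that fail the filters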;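 note: 100% = DMSO wells rate and 0% = substrate alone blank rate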
sEH inhibitor = blocks human soluble epoxide hydrolase activity | recombinant human sEH enzymatic activity assay | inhibition, % at 2 µM | 91,000 compounds, 0.34% hits; in the data active = inhibition above about 80%
PLAP activator = activates human placental alkaline phosphatase; activation fold at 20 µM; AID 696; 96,000 compounds, 1.2% hits; purified PLAP enzyme, luminescent substrate read-out; hits give high values; P05187; in the data active = activation fold above about 2
Target sequence (P05187 whole entry, looked up): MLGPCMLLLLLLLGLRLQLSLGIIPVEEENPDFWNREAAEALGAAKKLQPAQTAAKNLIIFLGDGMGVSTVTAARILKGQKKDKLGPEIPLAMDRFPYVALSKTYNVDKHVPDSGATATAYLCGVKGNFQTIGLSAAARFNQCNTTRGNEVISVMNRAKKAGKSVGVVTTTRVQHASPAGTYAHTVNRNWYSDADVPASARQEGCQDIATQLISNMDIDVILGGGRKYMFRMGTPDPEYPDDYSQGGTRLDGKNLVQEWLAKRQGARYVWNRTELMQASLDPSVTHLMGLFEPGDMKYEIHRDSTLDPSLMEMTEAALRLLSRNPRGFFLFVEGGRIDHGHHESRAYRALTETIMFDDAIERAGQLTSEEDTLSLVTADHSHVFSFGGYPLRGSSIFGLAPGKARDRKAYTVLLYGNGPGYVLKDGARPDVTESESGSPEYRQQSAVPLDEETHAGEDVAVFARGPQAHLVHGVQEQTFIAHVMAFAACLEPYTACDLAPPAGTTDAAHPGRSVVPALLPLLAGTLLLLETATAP
sEH act = activators of human soluble epoxide hydrolase. purified human sEH enzymatic activity, activator screen. activation, % at 2 µM. 91,000 compounds, 0.04% hits. AID 717. P34913; in the data active = activation above about 37%
The depositor's hits bear a star. The list is not random: actives were taken first. Their share in the collection is about 1.3%.

What do the screens show for `O=C1SC(SCc2ccccc2)=N/C1=C\c1ccco1`?
sEH inhibitor: 12; PLAP activator: 1.1; sEH act: -7

How did Cc1sc2nc(SCC(=O)N(C)C)[nH]c(=O)c2c1C do in these assays?
BAP1 inh: inactive; sEH inhibitor: 8; PLAP activator: 1; sEH act: -3

Results for O=C(c1ccccn1)N1CCN(c2ccc(C(F)(F)F)cn2)CC1 ?
sEH inhibitor: 0; sEH act: 0

Results for COc1ccc(C(CC(=O)O)NS(=O)(=O)c2ccc(C)cc2)cc1OC (stereo not given) ?
BAP1 inh: inactive; sEH inhibitor: 6; PLAP activator: 1; sEH act: -9

What do the screens show for `Cc1nn(-c2ccccc2)c2sc(C(=O)OCN3C(=O)c4ccccc4C3=O)cc12`?
BAP1 inh: active; PLAP activator: 1.4

How did CCCCc1nc(SCC(=O)Nc2cc(C)on2)n[nH]1 do in these assays?
BAP1 inh: inactive; sEH inhibitor: -4; PLAP activator: 2.3*; sEH act: 3

How did O=C(O)C1CCN(Cc2cnn(-c3ccccc3)c2-n2cccc2)CC1 do in these assays?
BAP1 inh: inactive

What do the screens show for `O=c1[nH]c2cc(Cl)c(Cl)cc2[nH]c1=O`?
BAP1 inh: active

How did S=c1[nH]nc(Cc2ccccc2)n1Cc1ccco1 do in these assays?
BAP1 inh: inactive; sEH inhibitor: 6; PLAP activator: 2.1*; sEH act: -6

How did CN(C)CCNC(=O)c1cc2c(s1)-c1ccccc1OC2 do in these assays?
PLAP activator: 1

Results for Cc1cccc(Nc2ncc([N+](=O)[O-])cc2[N+](=O)[O-])c1 ?
BAP1 inh: inactive

What do the screens show for `N=c1n(CCN2CCCCC2)c2ccccc2n1CC(O)c1ccc(Cl)c(Cl)c1` (stereo not given)?
sEH inhibitor: -2; PLAP activator: 2.1*; sEH act: 3

Results for Cc1ccccc1Nc1nnc(SCc2cc([N+](=O)[O-])cc3c2OCOC3)s1 ?
sEH inhibitor: -3; PLAP activator: 2*; sEH act: 4

What do the screens show for `O=C(NCCN1CCOCC1)C1CCN(c2nc3ccccc3o2)CC1`?
BAP1 inh: inactive; PLAP activator: 1.1

What do the screens show for `O=C(Nc1nc2ccccc2n1CCN1CCCC1)C1CCCCC1`?
BAP1 inh: inactive; sEH inhibitor: -3; PLAP activator: 2.6*; sEH act: 6

Results for Cn1c(=O)c2[nH]c(CNCc3ccccc3Cl)nc2n(C)c1=O ?
BAP1 inh: inactive; sEH inhibitor: 11; PLAP activator: 2.9*; sEH act: -9

What do the screens show for `CCOc1c(NC(=O)c2ccc([N+](=O)[O-])cc2)cc(NC(=O)c2ccc([N+](=O)[O-])cc2)cc1C(N)=O`?
BAP1 inh: inactive

What do the screens show for `COCCNC(=S)NNC(=O)c1ccco1`?
sEH inhibitor: 3; PLAP activator: 2.1*; sEH act: 0

Results for Cc1ccc(O)c(C2=NNC(O)(C(F)(F)F)C2)c1 (stereo not given) ?
sEH inhibitor: -4; PLAP activator: 2.2*; sEH act: 4

What do the screens show for `COc1cccc(/C=N/NC(=O)CSc2nnc(C)n2-c2ccccc2)c1O`?
sEH inhibitor: 2; PLAP activator: 2.1*; sEH act: 1

How did Cc1n[nH]c(C)c1S(=O)(=O)N(CC(=O)Nc1ccc2c(c1)OCCO2)c1ccc(C(C)C)cc1 do in these assays?
BAP1 inh: inactive; sEH inhibitor: 12; PLAP activator: 2*; sEH act: -10

What do the screens show for `N#Cc1c(NC(=O)CSc2ncnc3c2cnn3-c2ccccc2Cl)sc2c1CCCC2`?
BAP1 inh: active; sEH inhibitor: -5; sEH act: 6

What do the screens show for `O=C(/C=C/c1ccccc1)NC(=S)NNC(=O)c1cccnc1`?
sEH inhibitor: 1; PLAP activator: 1.7; sEH act: -2

Results for CCOC(=O)c1[nH]nc2c1C(=O)N(CC)C2=O ?
BAP1 inh: inactive; sEH inhibitor: -9; PLAP activator: 0.9; sEH act: 8

How did CN(C)c1ncnc2c1NC1=C(S2)C(=NCCCC(=O)O)CC(C)(C)C1 do in these assays?
sEH inhibitor: -14; PLAP activator: 2*; sEH act: 10

What do the screens show for `CCOc1cc(CNCCSc2nnnn2C)cc(Br)c1OCc1ccccc1`?
sEH inhibitor: -8; PLAP activator: 2*; sEH act: 11

What do the screens show for `Cc1ccc2[nH]c(=O)c(C3C(C#N)=C(N)Oc4c3ccc3cccnc43)cc2c1` (stereo not given)?
sEH inhibitor: -6; PLAP activator: 2.2*; sEH act: 4

Results for COc1cccc(CNc2nc3nc(C)cc(C)n3n2)c1 ?
BAP1 inh: inactive; sEH inhibitor: -2; PLAP activator: 1.2; sEH act: 4

Results for Brc1ccc2nc(CSc3ncn[nH]3)cn2c1 ?
BAP1 inh: inactive; sEH inhibitor: -5; PLAP activator: 2.8*; sEH act: 5

Results for Cc1ccc(-n2nnnc2SCC(=O)NNC(=O)c2ccco2)cc1C ?
sEH inhibitor: -4; PLAP activator: 2.3*; sEH act: 8

What do the screens show for `CC12CCC(c3c(C(=O)Nc4nccs4)nn(-c4ccccc4)c31)C2(C)C` (stereo not given)?
BAP1 inh: inactive; PLAP activator: 2*

What do the screens show for `O=C1C2CCCCC2C(=O)N1c1ccc2[nH]c(=S)sc2c1` (stereo not given)?
BAP1 inh: inactive

What do the screens show for `CCc1cc2cc(C)ccc2nc1SCC(=O)Nc1cc(C)on1`?
sEH inhibitor: -6; sEH act: 7

What do the screens show for `CCC1C(=O)N(c2nc(C)cc(C)n2)N=C1C` (stereo not given)?
sEH inhibitor: -8; PLAP activator: 1.2; sEH act: 7

How did COC(=O)c1ccccc1NC(=O)c1ccc(COc2ccc3c(c2)CCC3)cc1 do in these assays?
sEH inhibitor: 9; PLAP activator: 0.9; sEH act: -9

How did Cc1cc(C)cc(NC(=O)CSc2nc3ccncc3[nH]2)c1 do in these assays?
sEH inhibitor: 4; PLAP activator: 2.2*; sEH act: -6

How did O=C(Nc1cnc2ccccc2c1)c1cccnc1 do in these assays?
BAP1 inh: inactive; sEH inhibitor: 6; PLAP activator: 1; sEH act: -7

What do the screens show for `CCOC(=O)c1sc2ncn(/N=C/c3cccnc3)c(=O)c2c1C`?
sEH inhibitor: 12; PLAP activator: 2.1*; sEH act: -13

How did Cc1cc(C)c(S(=O)(=O)Nc2ccc[nH]c2=O)c(C)c1 do in these assays?
BAP1 inh: inactive; sEH inhibitor: 14; PLAP activator: 2*; sEH act: -10

How did Cc1[nH]n(-c2ccccc2)c(=O)c1/C=N/c1ccccn1 do in these assays?
BAP1 inh: inactive; sEH inhibitor: -7; PLAP activator: 2.1*; sEH act: 8

How did Cn1c(/C(C#N)=C(\O)CN2CCN(Cc3ccccc3)CC2)nc2ccccc21 do in these assays?
BAP1 inh: inactive; sEH inhibitor: 3; PLAP activator: 2.5*; sEH act: 0
